Compound activity: PubChem BioAssay, National Center for Advancing Translational Sciences (NCATS)
BLM helicase inh = blocks DNA unwinding by human BLM helicase; Potency, µM (titrated, usually from 56.1 µM), inactives show top-dose activity change, negative = inhibition, hits mostly inhibitors; recombinant BLM DNA unwinding, fluorescence dequenching; 350,000 tested, 0.2% active;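 note: plate controls were vehicle for no effect and no enzyme for full effect; nearly all actives have a fitted effect of over 35% in size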
WRN helicase inh = inhibitors of human WRN helicase. Q14191. 360,000 tested, 0.46% active. WRN helicase unwinding, fluorescent forked duplex, kinetic. Potency, µM (top dose mostly 114 µM), for the others: top-dose activity change, negative = inhibition, most hits filed as inhibitors; note: nearly all actives have a fitted effect of over 55% in size
Target sequence (Q14191 whole entry, looked up): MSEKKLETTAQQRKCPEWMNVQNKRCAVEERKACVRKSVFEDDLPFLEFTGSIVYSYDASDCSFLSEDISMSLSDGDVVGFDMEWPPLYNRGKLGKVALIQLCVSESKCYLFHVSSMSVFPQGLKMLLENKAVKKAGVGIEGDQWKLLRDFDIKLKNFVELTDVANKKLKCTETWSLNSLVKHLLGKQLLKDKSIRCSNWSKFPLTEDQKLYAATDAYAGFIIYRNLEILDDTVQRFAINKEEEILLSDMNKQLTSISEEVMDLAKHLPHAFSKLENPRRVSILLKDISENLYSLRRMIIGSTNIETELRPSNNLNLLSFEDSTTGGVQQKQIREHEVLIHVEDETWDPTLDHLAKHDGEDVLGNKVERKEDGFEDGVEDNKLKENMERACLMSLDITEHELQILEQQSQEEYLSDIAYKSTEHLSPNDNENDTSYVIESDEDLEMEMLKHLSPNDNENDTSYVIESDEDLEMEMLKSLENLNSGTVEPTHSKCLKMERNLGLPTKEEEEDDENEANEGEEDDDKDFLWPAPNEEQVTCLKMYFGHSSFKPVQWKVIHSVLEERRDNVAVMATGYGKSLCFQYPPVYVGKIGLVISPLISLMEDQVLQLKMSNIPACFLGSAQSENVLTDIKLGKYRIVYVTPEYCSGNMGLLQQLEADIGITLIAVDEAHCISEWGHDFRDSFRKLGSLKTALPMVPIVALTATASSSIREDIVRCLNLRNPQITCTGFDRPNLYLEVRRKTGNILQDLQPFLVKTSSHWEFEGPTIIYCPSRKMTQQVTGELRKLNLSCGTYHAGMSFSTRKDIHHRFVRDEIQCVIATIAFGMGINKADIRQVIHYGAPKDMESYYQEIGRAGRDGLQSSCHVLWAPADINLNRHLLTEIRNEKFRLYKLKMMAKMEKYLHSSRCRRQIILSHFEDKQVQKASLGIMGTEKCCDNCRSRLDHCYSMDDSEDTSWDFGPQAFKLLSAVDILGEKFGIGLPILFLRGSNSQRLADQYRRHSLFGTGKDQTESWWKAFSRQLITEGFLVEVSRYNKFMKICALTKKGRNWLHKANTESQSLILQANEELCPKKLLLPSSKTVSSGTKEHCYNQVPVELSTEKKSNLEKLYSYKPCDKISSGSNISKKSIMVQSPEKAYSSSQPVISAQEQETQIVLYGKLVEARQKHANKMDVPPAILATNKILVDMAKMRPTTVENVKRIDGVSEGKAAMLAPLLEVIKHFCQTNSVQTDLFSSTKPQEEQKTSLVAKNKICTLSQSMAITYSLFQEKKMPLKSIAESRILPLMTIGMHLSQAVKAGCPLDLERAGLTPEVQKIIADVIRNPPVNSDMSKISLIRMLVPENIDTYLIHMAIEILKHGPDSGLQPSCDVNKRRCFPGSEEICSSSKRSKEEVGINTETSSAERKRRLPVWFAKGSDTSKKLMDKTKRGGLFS
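Enzyme (20 nM final) and test compound sit together 15 min at room temperature before substrate addition. Substrate is a single-forked duplex oligonucleotide (100 nM) labelled with fluorophore and quencher, with 2 mM ATP; helicase unwinding raises red fluorescence, read kinetically.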
FEN1 inh = human FEN1 inhibition. Recombinant FEN1 flap cleavage, fluorescence, 15 min. P39748. 390,000 tested, 0.35% active. Potency, µM (top dose mostly 114 µM), for inactives: at the highest dose activity change, negative = inhibition, usual class: inhibitors; note: nearly all actives have a fitted effect of over 65% in size
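With each library titrated from low to high concentration, compounds met 10 nM FEN1 for 15 min at room temperature before 50 nM substrate was added; readings at 0 and 15 min fed four-parameter Hill curve fits.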
RECQ1 inh-1 = inhibitors of human RECQ1 DNA helicase. RECQ1 DNA unwinding, red fluorescence kinetic read. Potency, µM (series often up to 57.3 µM), for the others: at the highest dose activity, negative = inhibition, most hits filed as inhibitors. 240,000 tested, 0.54% active. AID 2549;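 note: plate controls were vehicle for no effect and no enzyme for full effect; nearly all actives have a fitted effect of over 30% in size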
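50 nM RECQ1T1 preincubated 15 min with compound in Tris pH 8.0 buffer with MgCl2, DTT, Tween-20 and 2.5 ug/ml poly(dI-dC); started with 200 nM TAMRA/BHQ-2 forked duplex and 2 mM ATP. Unwinding read as fluorescence (525/598 nm), two reads 2 h apart.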
APEX1 inh = blocks human APE1 abasic DNA cleavage; P27695; Potency, µM (series often up to 65.8 µM), for inactives: at the highest dose activity change, negative = inhibition, actives largely listed as inhibitors; recombinant APE1, TAMRA/BHQ-2 abasic DNA cleavage fluorescence; 350,000 tested, 0.35% active;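 note: plate controls were vehicle for no effect and reference inhibitor for full effect; nearly all actives have a fitted effect of over 55% in size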
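Enzyme (0.75 nM final) and test compound are incubated 15 min at room temperature before adding 50 nM quenched THF abasic-site duplex. Cleavage dequenches TAMRA, followed at 525/598 nm over three reads one minute apart.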
RECQ1 inh conf = confirmation of human RECQ1 helicase inhibitors. shares compounds with RECQ1 inh-1. RECQ1 helicase DNA unwinding, fluorescence. Potency, µM (series often up to 229 µM), for inactives: at the highest dose activity change, negative = inhibition, hits mostly inhibitors. 610 tested, 28% active; note: nearly all actives have a fitted effect of over 45% in size
RECQ1 ADP FP = displaces ADP in a fluorescence polarization counter-screen for RECQ1 hits. AID 2711. ADP fluorescence polarization displacement counterscreen. 530 tested, 27% active. shares compounds with RECQ1 inh-1. Potency, µM (doses to about 228 µM), for inactives: top-dose activity change, negative = inhibition, usual class: inhibitors; note: nearly all actives have a fitted effect of over 45% in size
RECQ1 inh-2 = RECQ1 helicase inhibition confirmed, round 2. Potency, µM (titrated, usually from 119 µM), for the others: at the top dose activity, negative = inhibition, usual class: inhibitors. 1,100 tested, 15% active. AID 504841. recombinant RECQ1 DNA unwinding, red fluorescence. shares compounds with RECQ1 inh-1; note: nearly all actives have a fitted effect of over 50% in size
An asterisk follows results filed as active; [ ] = dose if it differs, or a comment. The list is not random: actives were taken first. Their share in the collection is about 0.87%. Calls come from the whole dose curve; as a rule, active = well fitted curve in the direction sought with a large enough effect; inconclusive = small, poorly fitted or top-dose-only effect, or another doubt; inactive = no such curve, though single readings can be large; an effect the other way counts as inactive or inconclusive. Unless noted, % is set by controls: 0 for no effect and ±100 for the full control effect; potency is the fitted concentration of half-maximal effect.

Screening Cc1cc(/C=C/c2ccc3cc(N(C)C)ccc3[n+]2C)c(C)n1-c1ccccc1 returned BLM helicase inh -23%, RECQ1 inh-1 25µM*, APEX1 inh inconclusive, RECQ1 inh conf 271% and RECQ1 ADP FP 40µM*.
For O=c1c2c(-c3ccco3)csc2nc(SCc2cn3cccnc3n2)n1-c1ccccc1 the results were BLM helicase inh -11%, WRN helicase inh 56µM*, FEN1 inh 1%, RECQ1 inh-1 13µM*, APEX1 inh -2% and RECQ1 inh-2 -22%.
Screening COc1ccc(Nc2oc(-c3ccc(COc4ccccc4C)o3)nc2C#N)cc1 returned BLM helicase inh -4% and FEN1 inh -17%.
Screening O=C(CSCC(=O)NCc1ccco1)NCc1ccco1 returned BLM helicase inh -1%, WRN helicase inh -7%, FEN1 inh -4%, RECQ1 inh-1 -3% and APEX1 inh inconclusive.
`O=S(=O)(c1ccccc1)n1c(C(O)c2ccccn2)cc2ccccc21` (centres undefined) gave BLM helicase inh -2%, WRN helicase inh -27%[57.1 µM], FEN1 inh 2%, RECQ1 inh-1 inconclusive, APEX1 inh 0% and RECQ1 inh-2 -13%.
For CCOC(=O)N1CCC(NC(=O)c2cccc3c2C(=O)N(c2ccc(OC)cc2)C3)CC1 the results were BLM helicase inh inconclusive, WRN helicase inh -27%, FEN1 inh -1%, RECQ1 inh-1 11µM*, APEX1 inh inconclusive, RECQ1 inh conf 14µM* and RECQ1 ADP FP 6%[91.9 µM].
For Cc1cc(C)cc(C(=O)NCC(=O)OCC(=O)N2c3ccccc3NC(=O)C2(C)C)c1 the results were BLM helicase inh -25%, WRN helicase inh -3%, FEN1 inh -11%, RECQ1 inh-1 inconclusive, APEX1 inh inconclusive and RECQ1 inh-2 -23%.
Screening COc1cccc(NC(=O)c2oc3ccccc3c2NC(=O)c2ccc(OC(C)C)cc2)c1 returned BLM helicase inh -8% and FEN1 inh -14%.
For Cc1ccccc1-n1c(-c2ccncc2)n[nH]c1=S the results were BLM helicase inh -1%, WRN helicase inh -27%, FEN1 inh 1%, RECQ1 inh-1 0% and APEX1 inh 2%.
Screening COc1cc(C2Nc3cccc4cccc(c34)N2)ccc1O returned BLM helicase inh -6%, WRN helicase inh -26%, FEN1 inh -8% and APEX1 inh -3%.
`O=C(NCc1ccc2c(c1)CCN2C(=O)c1ccc(F)cc1)c1ccc(Br)o1` gave BLM helicase inh -3% and FEN1 inh -4%.
Screening COc1ccc(C2CC(=O)N3CN(Cc4ccco4)CSC3=C2C#N)cc1 (centres undefined) returned BLM helicase inh -3%, WRN helicase inh -31%, FEN1 inh 3%, RECQ1 inh-1 -15% and APEX1 inh 0%.
Screening C/C=C\C1=C(CO)[C@H](O)[C@H]2O[C@H]2[C@H]1O returned BLM helicase inh 3%[12.4 µM], RECQ1 inh-1 inactive[11.5 µM] and APEX1 inh 17%[12.4 µM].
CCCC1=C/C(=C/c2ccc(-c3ccccc3OC)o2)C(=O)O1 was read as BLM helicase inh -11%, WRN helicase inh -28%[57.1 µM], FEN1 inh 7%, RECQ1 inh-1 22µM*, APEX1 inh 8% and RECQ1 inh conf inconclusive.
CCCCNc1nc(Oc2ccc(=O)n(-c3ccccc3)n2)nc(N(C)C)n1 was read as BLM helicase inh 1% and FEN1 inh -8%.
Screening COc1cccc(/C=N/Nc2nc3ccccc3n3cnnc23)c1O returned BLM helicase inh -11%, WRN helicase inh inconclusive, FEN1 inh inconclusive, RECQ1 inh-1 5µM*, APEX1 inh 1% and RECQ1 inh conf -5%[114 µM].
`CCCSc1cc(NCCOC(=O)CCC)c([N+](=O)[O-])c2nonc12` gave BLM helicase inh 0%, WRN helicase inh -15%, FEN1 inh -12%, RECQ1 inh-1 -3% and APEX1 inh 5%.
Cc1ccc2nc(/C(C#N)=C/c3cccc(Br)c3)[nH]c2c1 was read as BLM helicase inh -18% and FEN1 inh -13%.
For O=C1CN=C(Nc2ccccc2)N1Cc1cccs1 the results were BLM helicase inh -1%, WRN helicase inh 7%, FEN1 inh 13%, RECQ1 inh-1 -13% and APEX1 inh 1%.
`CC1=NN(c2ccc(N)cc2)C(=O)C1` gave BLM helicase inh -24%, WRN helicase inh 45µM*, FEN1 inh inconclusive, RECQ1 inh-1 inconclusive, APEX1 inh inconclusive and RECQ1 inh-2 -2%.
Cc1ccc(S(=O)(=O)N(C)C)cc1NC(=O)COC(=O)c1n[nH]c(=O)c2ccccc12 was read as BLM helicase inh 3%, WRN helicase inh -2%, FEN1 inh 1%, RECQ1 inh-1 -5%, APEX1 inh 2%, RECQ1 inh conf 13% and RECQ1 ADP FP inconclusive.
`Cc1ccc(OCC(O)CNC(=O)c2ccccc2C(=O)O)cc1` (centres undefined) gave BLM helicase inh -2%, WRN helicase inh 1%, FEN1 inh 4%, RECQ1 inh-1 -2%, APEX1 inh 18%, RECQ1 inh conf 4% and RECQ1 ADP FP -3%.
For COn1c(SCc2cccc(Cl)c2)nc2ccccc2c1=O the results were BLM helicase inh -8%, WRN helicase inh -8%, FEN1 inh inconclusive, RECQ1 inh-1 7.1µM*, APEX1 inh 11%, RECQ1 inh conf 2%[114 µM], RECQ1 ADP FP inconclusive and RECQ1 inh-2 -13%.
`CN(C)S(=O)(=O)c1ccc2c(c1)nc(CCC(=O)O)n2C` gave BLM helicase inh -5%, WRN helicase inh 6%, FEN1 inh 14%, RECQ1 inh-1 -9%, APEX1 inh 15%, RECQ1 inh conf 20% and RECQ1 ADP FP 100µM*.
